Values without a mark were called inactive. No rule for the calls is given here.

What is called inhibition is the relative decrease from the control value, in per cent.

Pantothenate synthetase (Mycobacterium tuberculosis (strain ATCC 25618 / H37Rv)), sequence (P9WIL5 whole entry, looked up): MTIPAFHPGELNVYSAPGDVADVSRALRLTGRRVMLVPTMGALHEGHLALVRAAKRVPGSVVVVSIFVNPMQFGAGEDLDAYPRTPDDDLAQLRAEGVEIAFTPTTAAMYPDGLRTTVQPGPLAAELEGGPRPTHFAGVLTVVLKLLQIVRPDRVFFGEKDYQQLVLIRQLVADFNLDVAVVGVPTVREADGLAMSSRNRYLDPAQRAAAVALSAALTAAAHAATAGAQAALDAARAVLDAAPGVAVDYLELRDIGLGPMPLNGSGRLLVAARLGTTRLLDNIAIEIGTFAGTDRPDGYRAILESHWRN

This assay concerns the target Pantothenate synthetase (Mycobacterium tuberculosis (strain ATCC 25618 / H37Rv)) (UniProt P9WIL5). Put plainly: Recombinant Mtb pantothenate synthetase (PanC) inhibitors, coupled enzyme, confirmatory (AID 375).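 Also: 0% = full reaction with vehicle and 100% = no enzyme background.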 The following applies: coupled enzyme assay; at 10 µM, stronger effect = higher value.
For `C=Cn1c(C(=O)O)cc(CC)c1-c1ccccc1`, the inhibition is 9%.
For the compound `CSCC[C@@H](Nc1nc(-c2ccccc2)nc2c1oc1ccccc12)C(=O)O`, the inhibition was 4%.
For the compound `CNC(=O)c1ccc(N(Cc2ccccc2C)S(C)(=O)=O)cc1`, the inhibition was 7%.
In the case of `O=S(=O)(c1ccccc1)c1nc(-c2ccco2)oc1NCCCN1CCOCC1`, the inhibition is 0%.
For the compound `C=C1[C@@H](C)C2[C@H](Cc3ccccc3)NC(=O)[C@]23OC(=O)CC[C@H](O)CCC[C@H](C)C/C=C/[C@H]3[C@@H]1O` (stereo partly specified), the inhibition was 0%.
The same measure for `CCOC(=O)C1CCCN(C(=O)c2sc3nc(-c4ccccc4)cn3c2C)C1` (stereo unspecified): 0%; for `Cc1ccccc1-c1nc(CS(=O)(=O)CC(=O)NCc2ccc3c(c2)OCO3)c(C)o1`: 6%; for `CC(C)c1cc(C(=O)Nc2cccnc2)no1`: 3%.
The same measure for `CCCC1CC(C)(C(=O)Cn2[nH]c(=O)ccc2=O)OC1=O` (stereo unspecified): 10%; for `CN(Cc1ccccc1)C(=O)CNC(=O)Cn1cnc2ccccc2c1=O`: 0%.
With `O=C(Nc1ccc(N2CCOCC2)c(Cl)c1)c1ccc(Br)o1`, the inhibition is 0%.
For the compound `COc1ccc(C)cc1NC(=O)C1CCN(S(=O)(=O)c2cccc3cccnc23)CC1`, the inhibition was 19%.
`Cc1cn(C2CC3OCC3O2)c(=O)[nH]c1=O` (stereo unspecified): the inhibition was 0%.
Take `COc1ccc(/C=C/C(=O)Nc2ccccc2C(=O)O)cc1OC`: the inhibition is 0%.
As for `CCOc1ccc(NC(=O)CSc2nnc(Cc3cccn3C)n2-c2ccc(OC)cc2)cc1`, the inhibition is 1%.
In the case of `Clc1ccccc1CN1CCc2sccc2C1`, the inhibition was 0%.

Values taken from PubChem BioAssay.
